# From PubChem
# Shown is part of a subset that was picked to be rich in hits.
# KDM5B inh: Primary screen for KDM5B Histone Demethylases FDH-coupled qHTS; Lysine-specific demethylase 5B (Homo sapiens), Q9UGL1; KDM5B demethylase, FDH-coupled NADH fluorescence (FDH is formaldehyde dehydrogenase); Potency, µM (highest dose often 57.7 µM), most hits filed as inhibitors; hit rate 2.6% among 220,000; active means well fitted inhibition curve with a large enough effect; further: 0% is about no effect; nearly all actives have a fitted effect of over 70% in size
#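 qHTS format, multiple compound concentrations. Buffer 50 mM HEPES pH 7.5/0.01% Tween-20; 200 nM KDM5BΔAP final; 10 min compound preincubation; substrate-mix levels 12.5 µM peptide, 25 µM α-KG, 0.25 mM NAD⁺; 30 min RT; ΔRFU.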
# The depositor's hits bear a star; i = inactive. Potency means the concentration at half of the fitted maximal effect.
SMILES,KDM5B inh
COc1ccc2nc3n(c2c1)[C@@H](CNCc1ccc(S(C)(=O)=O)cc1)COC3,i
COc1ncccc1-c1cnc2n[nH]c(-c3ccccc3)c2n1,35.5µM*
COc1ccc(Cl)cc1NC(=O)Cn1c(-c2ccc(F)cc2)nc(C)c(CCO)c1=O,i
Cc1nnc(-c2cc(-c3cccnc3)ccn2)n1CCN1CCOCC1,i
Cc1cccc(CN2CCCC3(Cc4ccccc4CNC3=O)C2)n1 (centres undefined),i
Cc1cc(C[C@@H]2COC[C@@H]2NC(=O)c2cnn3ccccc23)on1,28.2µM*
COc1ccc(N2C(=O)CCC2(C#N)c2ccccc2OCc2ccccc2)cc1 (centres undefined),i
Cc1cc(=O)n(CC(=O)Nc2ccc(C(C)C)cc2)c(N2CCc3ccccc3C2)n1,i
Cc1nn2c(-c3ccco3)ccnc2c1-c1ccc(Cl)cc1,i
CCc1ccc2c(COC(=O)c3[nH]c(C)c(C(C)=O)c3C)cc(=O)oc2c1,i
O=C(NCCc1nc(-c2cccnc2)no1)C1CC2(CCNCC2)CN1 (centres undefined),i
COc1cccc(OC)c1C(=O)Nc1ccc(N2CCN(C)CC2)c(Cl)c1,i
CC(C)(C(=O)NCCc1c[nH]c2ccccc12)c1ccccc1,i
Nc1nc(C2CC(O)C2)cc(N2CCC(Cc3ccc(F)cc3)CC2)n1 (centres undefined),i
Cc1ccc(CNc2ccc(-c3nc(-c4cccnc4)no3)cc2[N+](=O)[O-])cc1,i
CC1(C)CC(=O)C(C(c2ccc(Cl)cc2Cl)C2C(=O)CC(C)(C)CC2=O)C(=O)C1,i
COC(=O)c1ccc(Cl)c(Cl)c1,i
Cc1ccccc1-c1nc2c3c(ncn2n1)Oc1cc(O)ccc1C3c1ccccc1 (centres undefined),i
CN(Cc1ccccc1NC(=O)Cc1ccc(C(F)(F)F)cc1)C1CCCCC1,i
Cc1nc(C)n(CCCNc2nccc(-c3ccccn3)n2)n1,22.4µM*
Cc1cccc(NC(=O)N2CC(Oc3ccccc3-c3noc(C)n3)C2)c1,i
O=C(NCCN1CCCCC1)c1nnn2cc(-c3ccccc3)[nH]c(=O)c12,i
COc1cccc(-c2cc(C(=O)NCc3c(C)cc(C)[nH]c3=O)c3c(c2)N(C(C)C)CCO3)c1OC,28.2µM*
Cc1ccccc1CN1CCC(N(C)Cc2ccccc2)CC1,i
O=C(O)c1nnn(-c2cccc(Br)c2)c1C(F)(F)F,i
SMILES,KDM5B inh
Cc1ccccc1NC(=O)c1sc2c(c1C)C(c1cccs1)CC(=O)N2 (centres undefined),i
Cc1cc(C)c(S(=O)(=O)N2CCC(C(=O)NCCc3csc(-c4ccccc4)n3)CC2)c(C)c1,i
CC(C)C(C(=O)Nc1ccc(NC(N)=O)cc1)c1ccc(Cl)cc1 (centres undefined),i
CCCOc1ccc(C(=O)N2C[C@H](c3cccc(OC)c3)[C@@H](N)C2)cc1Cl,i
O=C(O)c1ccc(Cc2ccccc2)o1,i
CCCCN(CC)C(=O)COc1ccccc1C#N,i
N#Cc1ccc(CNC(=O)[C@@H]2Cc3nc[nH]c3CN2Cc2ccccc2)cc1,i
Clc1ccc(-c2nnc(SCc3nc4ccccc4o3)o2)cc1,i
COc1cccc(CN2Cc3cc(NC(=O)c4cccc(OC)c4)ccc3OCC2=O)c1,i
COc1ccc(-c2ccc3nc(-c4cccc(Cl)c4)oc3c2)c(OC)c1OC,7.94µM*
O=C1CC2CCCC(C1)N2C(=O)c1cccc2[nH]ccc12,35.5µM*
O=C(Cn1nc(-c2ccccc2)c2c(c1=O)CCCC2)Nc1ccccc1,i
O=C(Nc1cccn2nc(C3CCC3)nc12)c1cccc(C(F)(F)F)c1,i
CCN(C)Cc1cn(Cc2ccccc2)nc1-c1ccc2c(c1)OCO2,i
O=C(Cn1cccc1-c1nc(-c2ccccc2)no1)Nc1ccc2c(c1)OCCO2,i
CC(=O)N1CCC(N2CCC[C@H]2c2nc(-c3ccnc(N4CCC(C(N)=O)CC4)c3)no2)CC1,22.4µM*
Cc1noc2c(-c3cccnc3N(C)C)cc(-c3ccccc3)nc12,31.6µM*
O=C(Nc1nc(-c2ccc3ccccc3c2)cs1)c1cc[n+]([O-])cc1,i
Cc1c(-c2ccc(F)cc2)[nH]c2ccc(CNCc3cnn(C)c3)cc12,31.6µM*
Cc1cccc(NC(=O)N2C[C@@H](F)C[C@H]2C(=O)N2CCc3ccccc3C2)c1C,i
CCc1noc(-c2ccn3c(CNC(=O)c4cc(C)cc(C)c4)nnc3c2)n1,i
COCC(=O)NC[C@H]1CCN(Cc2ccc(F)c(OC)c2)C[C@H]1N(C)C,i
COc1ccc(-c2cc(N3CCC(NC(=O)COc4ccccc4C)CC3)n[nH]2)cc1,15.8µM*
O=C(Nc1ccc2[nH]c(=O)[nH]c2c1)c1nn(-c2ccc(F)c(F)c2)c2c1CCC2,i
COc1ccccc1-c1cnc(NCc2ccccc2)c2c1CCO2,35.5µM*
